D2 PAM-1: positively modulates the human D2 dopamine receptor allosterically; potentiation, % at 10 µM; P14416; hit rate 0.34% among 340,000; HEK293 T-REx D2, calcium flux, EC20 dopamine potentiation;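 active means potentiation over 3 SD above the plate norm, cut at about 30% in these data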; further: 0% is about no effect
Target sequence (P14416 whole entry, looked up): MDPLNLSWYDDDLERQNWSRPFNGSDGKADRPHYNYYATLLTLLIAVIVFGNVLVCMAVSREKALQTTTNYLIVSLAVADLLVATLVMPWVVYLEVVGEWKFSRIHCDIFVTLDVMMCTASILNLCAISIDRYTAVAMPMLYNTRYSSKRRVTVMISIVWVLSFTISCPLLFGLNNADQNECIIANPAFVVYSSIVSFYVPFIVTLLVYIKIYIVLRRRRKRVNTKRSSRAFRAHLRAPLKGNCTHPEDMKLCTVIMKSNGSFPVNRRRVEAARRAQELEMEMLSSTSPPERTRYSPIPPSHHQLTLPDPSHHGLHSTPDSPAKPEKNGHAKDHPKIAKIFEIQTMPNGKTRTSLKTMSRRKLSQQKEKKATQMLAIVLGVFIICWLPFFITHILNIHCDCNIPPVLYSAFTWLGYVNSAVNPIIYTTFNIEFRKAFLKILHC
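Tetracycline-induced HEK293 T-REx cells force-coupled to calcium signalling expressed D2; compounds were pin-added after a 10 s baseline, read kinetically 180 s, then an EC20 dopamine challenge followed with a further 180 s calcium read.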
D2 ag-1: activates the human D2 dopamine receptor. HEK293 T-REx D2 cells, calcium flux agonist mode. activation, % at 2 µM. hit rate 0.53% among 340,000;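 active means activation over 3 SD above normal in the single-dose calcium agonist read, cut at about 30% in these data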; further: 0% is about no effect
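Tetracycline-induced HEK293 Trex cells with D2 receptor force-coupled to calcium signaling, plated overnight at 30 C and loaded with no-wash calcium dye. Calcium flux read kinetically for 180 s after compound addition; responses flag agonists.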
D2 antagonist: antagonists of human D2 dopamine receptor. hit rate 2% among 340,000. HEK293 TREx D2 cells, calcium flux, dopamine EC80. P14416. inhibition, % at 10 µM; in the data active means inhibition above about 30%; inactive means below that, where a call was filed; further: 0% is about no effect
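HEK293 T-REx D2 cells, tet-induced, calcium dye no-wash. Cpd pintool add, 180 s kinetic, then EC80 DA, 180 s kinetic. Ca flux read.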
D2 PAM-2: potentiates the human D2 dopamine receptor allosterically; DiscoveRx D2 beta-arrestin cells, luminescence, 90 min; 100% = 57 uM dopamine signal; AID 624464; hit rate 0.23% among 360,000; P14416; potentiation, % (no concentration beside the values); in the data active means potentiation above about 50%
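D2 cells co-treated with compound plus 50 nM dopamine (EC20) for 90 min at 37 deg C to detect potentiation. Beta-arrestin recruitment was read as enzyme-fragment luminescence after 1 h at ambient temperature. Full response was set by 57 uM dopamine.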
D2 ag-2: human D2 receptor agonism in beta-arrestin assay | DiscoveRx PathHunter D2 beta-arrestin, luminescence, 90 min; 100% = 57 uM dopamine signal | activation, % (test concentration not listed) | hit rate 0.084% among 360,000 | AID 624465; in the data active means activation above about 40%
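DiscoveRx PathHunter D2 beta-arrestin cells (2,100/well) attached overnight, then compound-stimulated 90 min at 37 C in HBSS/10 mM HEPES/0.1% Tween-20 buffer; beta-galactosidase complementation read by luminescence after 1 h at ambient temperature. Dopamine 57 uM final (EC100) as control.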
* = called active by the depositor; x = no result shown. Sampled rows, rich in hits. Any-hit rate of the full collection: about 2.4%.

SMILES	D2 PAM-1	D2 ag-1	D2 antagonist	D2 PAM-2	D2 ag-2
CCc1nc2nc(C)c(NS(=O)(=O)c3cccs3)c(=O)n2[nH]1	51*	-2	0	-8	-4
O=C(Nc1ccccc1)c1ccc(NCCN2C(=O)CCC2=O)c([N+](=O)[O-])c1	3	0	59*	-11	-5
COc1ccc(NC(=O)C2(c3ccc(NC(=O)c4ccc(C)cc4)cc3)CCCC2)cc1	-4	0	34*	8	0
CC1(C)Cc2c(sc3c2C(=O)N(c2ccccc2)C2=NCCN23)CS1	46*	-1	17	-22	-5
O=C(Nc1ccccc1N1CCCC1)c1cc2ccccc2o1	x	0	-6	-28	-5
Cc1ccc(-n2ncc3c(SCC(=O)NNC(=O)c4ccco4)ncnc32)cc1	32*	0	-1	-3	1
Cc1ccccc1N=Cc1cc2c(cc1O)OC(N)=C(C#N)C2c1ccccc1 (configuration not stated)	-1	0	33*	-15	1
Cc1oc2ncnc(N3CCCCC3)c2c1C(=O)NCC1CCN(Cc2ccccc2F)CC1	4	0	x	x	x
CCOC(=O)c1cccc(NS(=O)(=O)c2ccc(-c3coc(C)n3)cc2)c1	-5	0	x	x	x
COc1ccccc1C(=O)NC(CCSC)C(=O)OCC(=O)N1CCN(S(=O)(=O)c2ccc(C)cc2)CC1 (configuration not stated)	x	x	x	-7	-2
Cn1cccc([N+](=O)[O-])c1=O	x	x	x	-16	-4
C=CCOc1ccccc1CN(C(=O)CCl)c1ccc2c(c1)OCO2	5	0	33*	-3	-4
COc1cc(S(=O)(=O)N2CCCCC2)ccc1NC(=O)c1ccncc1	3	0	37*	-2	-2
COc1cccc(CNC(=O)Cn2cc3c(n2)-c2c(oc(C(=O)N4CCCC4)c2C)CC3)c1OC	3	2	x	x	x
O=C(C[n+]1cccc(CNC(=O)c2ccc(OC(F)F)cc2)c1)Nc1ccc(F)cc1	-25	-1	2	-35	-2
CNC(=O)NC(=O)CSc1ccc(S(=O)(=O)N(C)C2CCCCC2)cn1	-4	0	0	-15	-1
COc1ccccc1CNCC(O)Cn1c2ccccc2c2ccccc21 (configuration not stated)	5	3	42*	-2	1
O=C(NCCC1CCCCN1S(=O)(=O)c1ccccc1)C(=O)NCCN1CCOCC1 (configuration not stated)	-1	1	0	-21	-9
O=c1c2c([N+](=O)[O-])cc([N+](=O)[O-])cc2sn1-c1ccc(Br)cc1	-2	1	7	61*	11
OC(COc1ccccc1Cl)CN1CCN(CC(O)COc2ccccc2Cl)CC1 (configuration not stated)	-16	3	70*	-44	0
Cc1cc(NC(=O)CSc2nc(-c3ccco3)cc(C(F)(F)F)n2)no1	-2	2	36*	-18	-4
O=C(CN1CCN(Cc2ccc(Cl)cc2)C1=O)NCCCN1CCN(c2ccc(F)cc2)CC1	-24	-1	-14	-14	3
Cc1ccc(CCNC(=O)c2ccc(CS(=O)(=O)c3ccccc3C)o2)cc1	47*	0	-10	-15	-2
O=c1cc(N2CCN(Cc3ccccc3)CC2)[nH]c(=O)n1-c1ccc(Br)cc1	0	1	38*	-4	-1
CC(=O)N1c2ccc(S(=O)(=O)N3CCC(C(=O)Nc4cccc(C)c4)CC3)cc2CC1C (configuration not stated)	15	-1	-6	-36	-2
CCc1ccccc1NC(=O)CSc1nnc(-c2ccc(OC)cc2)s1	10	1	x	x	x
CN(C(=O)c1cccc(NC(=O)Cc2cccc(NC(=O)C3CCCN(C(=O)CCc4ccccc4)C3)c2)c1)C1CCC1 (configuration not stated)	x	x	x	5	2
COc1cccc2cc(C(C)N(CCCN3CCOCC3)C(=S)Nc3ccc(C)c(C)c3)oc12 (configuration not stated)	-14	-3	-9	-26	-5
NC(=O)COC(=O)c1c2c(nc3ccccc13)CCCCC2	x	x	x	-3	-6
Cc1ccc(NC(=O)Nc2nnc(N(CC(C)C)CC(C)C)s2)cc1Cl	-12	0	x	x	x

Compound activity as filed in PubChem BioAssay.
